From PubChem BioAssay
Most compounds without a hit are left out; they make up all but 1.1% or so of the library.
MazEF act – activators of E. coli MazEF toxin-antitoxin RNase, primary screen, biochemical, fluorescence, uHTS. Endoribonuclease toxin MazF (Escherichia coli (strain K12)), P0AE70. FAM/BHQ RNA-DNA oligo cleavage fluorescence, 5 h. AID 504720, 2011. activation, % at 20 µM. 350,000 compounds, 0.32% hits; in the data active means activation above about 50%
Target sequence (P0AE70 whole entry, looked up): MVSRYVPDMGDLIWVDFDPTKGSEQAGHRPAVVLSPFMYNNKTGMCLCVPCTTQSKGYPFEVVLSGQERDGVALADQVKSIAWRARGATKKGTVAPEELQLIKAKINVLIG
BJeLR lethal – MLPCN primary cell-based screen for lethality selective to Ras in HRASV12 cells; BJeLR (HRASV12) viability, CellTiter-Glo ATP luminescence, 48 h; inhibition, % (test concentration not listed); 300,000 compounds, 0.17% hits; in the data active means inhibition above about 50%
PfHsp40 yeast – rescue of yeast from PfHsp40 toxicity, primary screen, S. cerevisiae, ATP luminescence; S. cerevisiae expressing PfHsp40, growth rescue; 340,000 compounds, 0.68% hits; AID 504582, 2011; growth rescue, % at 12.5 µM; in the data active means growth rescue above about 28%, passing the limit was not always enough;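 further: yeast W303a lacking pdr1 and pdr3 grown in galactose medium; growth measured after three days at 30 °C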
Y pestis TopoI – Yersinia pestis topoisomerase I inhibitors, primary screen, biochemical, cleavage product accumulation, plate reader, single point | DNA topoisomerase I (Yersinia pestis CO92) | Y. pestis Topo-I cleavage product accumulation | activity, % at 10 µM | 360,000 compounds, 0.064% hits; in the data active means activity above about 50%, passing the limit was not always enough
3CLpro inhibitor – SARS-CoV 3CLpro protease inhibitors, primary screen, biochemical, quenched FRET; Replicase polyprotein 1ab (Severe acute respiratory syndrome coronavirus), P0C6X7; recombinant SARS-CoV 3CLpro, quenched FRET peptide cleavage; inhibition, % at 6 µM; 290,000 compounds, 0.14% hits; AID 1706, 2009; in the data active means inhibition above about 12%
BioA inh – M. tuberculosis BioA enzyme inhibitors, primary screen, biochemical, plate reader, single point, HTS | 7,8-diaminopelargonic acid synthase BioA (Mycobacterium tuberculosis) | AID 602481, 2012 | purified M. tuberculosis BioA enzyme | 360,000 compounds, 0.096% hits | inhibition, % at 9.99 µM; in the data active means inhibition above about 40%
Numbers stand for hits.

How did Cc1ccccc1NCC(=O)c1ccc(Br)cc1 do in these assays?
MazEF act: inactive; BJeLR lethal: inactive; PfHsp40 yeast: inactive; Y pestis TopoI: 176.3; 3CLpro inhibitor: inactive; BioA inh: inactive

What do the screens show for `COc1ccc(-c2cn[nH]c2-c2ccc(OCc3ccccc3)cc2O)cc1`?
MazEF act: inactive; BJeLR lethal: inactive; PfHsp40 yeast: 115; Y pestis TopoI: inactive; 3CLpro inhibitor: inactive

Results for Oc1c(C(c2ccc(Cl)cc2)N2CCCC2)cc(Cl)c2cccnc12 (stereo not drawn) ?
MazEF act: inactive; BJeLR lethal: inactive; PfHsp40 yeast: 52.8; Y pestis TopoI: inactive; 3CLpro inhibitor: inactive

What do the screens show for `C[C@@H]1C=CC(=O)O[C@@H]1c1ccc(C(F)(F)F)cc1`?
BJeLR lethal: 92; 3CLpro inhibitor: inactive

How did Cc1cccc(N2C(=O)NC(=O)/C(=C/c3cc4c(cc3[N+](=O)[O-])OCO4)C2=O)c1 do in these assays?
MazEF act: 537; BJeLR lethal: inactive; PfHsp40 yeast: inactive; Y pestis TopoI: inactive; 3CLpro inhibitor: inactive

How did O=C(Nc1ccc(S(=O)(=O)Nc2cnc3ccccc3n2)cc1)c1ccc(F)cc1 do in these assays?
MazEF act: inactive; BJeLR lethal: inactive; PfHsp40 yeast: inactive; Y pestis TopoI: inactive; BioA inh: inactive

What do the screens show for `O=C(N[C@H](Cc1ccc(Cl)cc1)C(=O)O)OCC1c2ccccc2-c2ccccc21`?
MazEF act: inactive; BJeLR lethal: inactive; PfHsp40 yeast: inactive; Y pestis TopoI: inactive; 3CLpro inhibitor: inactive; BioA inh: inactive

What do the screens show for `C[C@@H]1CN([C@H](C)CO)C(=O)c2cc(NC(=O)Nc3ccccc3)ccc2O[C@@H](C)CCCCO[C@@H]1CN(C)Cc1ccc(Cl)c(Cl)c1`?
BioA inh: inactive

Results for N/C(=N\OC(=O)CCCOc1ccc(Cl)cc1Cl)c1ccncc1 ?
MazEF act: inactive; BJeLR lethal: inactive; PfHsp40 yeast: 170; Y pestis TopoI: inactive; 3CLpro inhibitor: inactive; BioA inh: inactive

What do the screens show for `CCCN1C(=O)/C(=C/c2c(NCCCOCC)nc3c(C)cccn3c2=O)SC1=S`?
MazEF act: 295; PfHsp40 yeast: inactive; Y pestis TopoI: inactive; 3CLpro inhibitor: inactive; BioA inh: inactive

What do the screens show for `COc1ccc(C2NN=C(c3c[nH]c4ccccc34)C2O)cc1` (stereo not drawn)?
MazEF act: inactive; BJeLR lethal: inactive; PfHsp40 yeast: inactive; Y pestis TopoI: inactive; 3CLpro inhibitor: inactive; BioA inh: inactive

What do the screens show for `Cc1c(C(c2ccc(O)cc2)c2c(O)c3ccccc3oc2=O)c(=O)n(-c2ccccc2)n1C` (stereo not drawn)?
MazEF act: inactive; BJeLR lethal: inactive; PfHsp40 yeast: inactive; Y pestis TopoI: inactive; 3CLpro inhibitor: inactive

How did Cc1ccc(C(=O)NCc2nnc(SCC(=O)Nc3sc4c(c3C#N)CCCC4)n2C)cc1 do in these assays?
MazEF act: inactive; BJeLR lethal: inactive; PfHsp40 yeast: inactive; Y pestis TopoI: inactive; 3CLpro inhibitor: inactive; BioA inh: inactive

What do the screens show for `C=CCNC(=S)NNC(=O)c1ccc(OCCC)cc1`?
MazEF act: inactive; BJeLR lethal: inactive; PfHsp40 yeast: inactive; Y pestis TopoI: inactive; 3CLpro inhibitor: inactive; BioA inh: inactive

Results for COc1ccc(CC(=O)Nc2cc(Cl)ccc2C(=O)O)cc1 ?
MazEF act: inactive; PfHsp40 yeast: inactive; Y pestis TopoI: inactive; 3CLpro inhibitor: inactive; BioA inh: inactive

How did O=C(NNc1ccc([N+](=O)[O-])cc1)c1ccccc1Cl do in these assays?
MazEF act: inactive; BJeLR lethal: inactive; PfHsp40 yeast: inactive; Y pestis TopoI: inactive; 3CLpro inhibitor: inactive

Results for O=c1cc(Br)c(O)c(Br)cc1Br ?
MazEF act: inactive; PfHsp40 yeast: inactive; Y pestis TopoI: inactive

How did CCOC(=O)/C(=N\Nc1ccc(C(C)=O)cc1)c1csc(Nc2ccccc2)n1 do in these assays?
MazEF act: 56; BJeLR lethal: inactive; PfHsp40 yeast: inactive; Y pestis TopoI: inactive; 3CLpro inhibitor: inactive

How did C[C@H](CO)N1C[C@H](C)[C@@H](CN(C)C(=O)Nc2ccc3c(c2)OCO3)Oc2ccc(NC(=O)CCN3CCOCC3)cc2CC1=O do in these assays?
BioA inh: inactive

How did O=C(CCCc1ccccc1)NC1CC1 do in these assays?
MazEF act: inactive; BJeLR lethal: inactive; PfHsp40 yeast: inactive; Y pestis TopoI: inactive; 3CLpro inhibitor: inactive

What do the screens show for `CN1CCc2c(C#N)c(N3CCCCC3)nc(N3CCOCC3)c2C1`?
MazEF act: inactive; BJeLR lethal: inactive; 3CLpro inhibitor: inactive

What do the screens show for `C[C@]12CCC3C(CCC4=CC(O)CC[C@@]43/C=N/O)C1(O)CCC2C1=CC(=O)OC1` (stereo partly drawn)?
MazEF act: inactive; BJeLR lethal: 69.4; PfHsp40 yeast: inactive; Y pestis TopoI: inactive; 3CLpro inhibitor: inactive

What do the screens show for `COc1ccccc1S(=O)(=O)N1CC[C@@H]2[C@@H](CO)Nc3ccc(-c4cccc(C#N)c4)cc3[C@@H]21`?
BioA inh: inactive

Results for Cc1ccc(N=Nc2c(O)[nH]c3ccc(F)cc23)cc1 ?
MazEF act: 474; BJeLR lethal: inactive; PfHsp40 yeast: inactive; Y pestis TopoI: inactive; 3CLpro inhibitor: inactive; BioA inh: inactive

What do the screens show for `OC(CSc1nc(-c2ccccc2)c(-c2ccccc2)o1)CC(O)c1ccccc1` (stereo not drawn)?
BioA inh: inactive

How did CN1CCN(c2ccccc2NC(=O)c2cccc([N+](=O)[O-])c2)CC1 do in these assays?
MazEF act: inactive; BJeLR lethal: inactive; PfHsp40 yeast: inactive; Y pestis TopoI: inactive; 3CLpro inhibitor: inactive; BioA inh: inactive

What do the screens show for `COc1ccccc1CC(=O)Nc1cccc(S(=O)(=O)N2CCOCC2)c1`?
MazEF act: inactive; BJeLR lethal: inactive; PfHsp40 yeast: 94; Y pestis TopoI: inactive; 3CLpro inhibitor: inactive; BioA inh: inactive

What do the screens show for `N#C/C(=C\c1ccco1)c1nc2ccccc2s1`?
MazEF act: 54; BJeLR lethal: inactive; PfHsp40 yeast: inactive; Y pestis TopoI: inactive; 3CLpro inhibitor: inactive

Results for CC(=O)c1cc(NC(=O)c2cccc(C(F)(F)F)c2)c(=O)oc1/C=C/N(C)C ?
MazEF act: 180; BJeLR lethal: inactive; PfHsp40 yeast: inactive; Y pestis TopoI: inactive; 3CLpro inhibitor: inactive; BioA inh: inactive

How did O=C(C1CC(=O)N(C2CCCCC2)C1)N1CCc2ccccc21 (stereo not drawn) do in these assays?
MazEF act: inactive; BJeLR lethal: inactive; PfHsp40 yeast: 61; Y pestis TopoI: inactive; 3CLpro inhibitor: inactive

What do the screens show for `COc1ccc(C2C(C#N)=C(N)SC(N)=C2C#N)cc1OC`?
MazEF act: inactive; BJeLR lethal: inactive; PfHsp40 yeast: inactive; Y pestis TopoI: inactive; 3CLpro inhibitor: inactive; BioA inh: 43
